Molecules are shown by their SMILES. Calls of active or inactive are those of the source. Unless noted, no rule for the calls is given here.

Test [1] has as its system Wnt5a (protein binding on small-molecule microarray). Description: Wnt5a binders on small-molecule microarray, primary screen, biophysical, 635/667 nm fluorescence (AID 1142).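 Also: fluorescence read at 667 nm with signal to noise per printed feature.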 The following applies: 635 nm fluorescence, higher = more signal.
Test [2] in a line: cell viability in Huh7 cells, primary screen, cytotoxicity control for HCV replication inhibitor project, CellTiter-Glo luminescence, basal, 48 h (AID 1143).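 Also: Huh7 hepatoma cells carrying a hepatitis C replication reporter with no stimulus; test concentration not given here.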 The following applies: Huh7 HCV replicon, higher = more signal, called active from +8 up or from −8 down.
Test [3] is described as follows: P. aeruginosa biofilm formation inhibitors, primary screen, PAO1 strain, BacTiter-Glo luminescence, LB-PBS (AID 1144). Particulars: 12 h, higher = more signal.
A short description of test [4]: CREB reporter modulators without forskolin, primary screen, cell-based, PC12, CRE-LacZ reporter, unstimulated (AID 1145). The following applies: no forskolin, luminescence, 4.5 h, higher = more signal, called active from +8 up or from −8 down.
A short description of test [5]: CREB reporter modulators under forskolin, primary screen, cell-based, PC12, CRE-LacZ reporter, forskolin-stimulated (AID 1146).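 Also: PC12 cells with 6xCRE LacZ reporter stimulated by forskolin 10 µM; beta-galactosidase reporter signal reflecting CREB driven transcription.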 Particulars: luminescence, 4.5 h, higher = more signal, called active from +8 up or from −8 down.
Test [6] has as its target Streptavidin (Streptomyces avidinii) (UniProt P22629). Put plainly: streptavidin binders on small-molecule microarray, primary screen, artefact control for SMM compound annotation, biophysical, 635/667 nm fluorescence (AID 1147).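 Also: signal reflects streptavidin binding to arrayed compounds as a control protein.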 Particulars: streptavidin binding, higher = more signal.
Test [7] can be described thus: small-molecule binders of probe aInhba, primary screen, biochemical, small-molecule microarray, 635/667 nm fluorescence (AID 1148).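 Also: score merges 667nm spot fluorescence with signal-to-noise for antibody binding to printed compounds.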 Particulars: higher = more signal.
Test [8] addresses Torsin-1A (Homo sapiens) (UniProt O14656). Description: torsin A binders from cell lysate, primary screen, small-molecule microarray, wild-type, 635/667 nm (AID 1149). Particulars: COS7 hTOR1A-WT lysate, 635 nm fluorescence, higher = more signal.
Test [9] shares this target. Description: small-molecule binders of mutant TOR1A in lysate, primary screen, cell lysate, small-molecule microarray, COS7 lysate, 635/667 nm fluorescence (AID 1150).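 Also: score pools 667 nm emission and signal to noise measuring lysate protein binding.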 Particulars: COS7 hTOR1A mutant lysate, 635 nm fluorescence, higher = more signal.
Test [10] relates to Sonic hedgehog protein (Shh). Description: small-molecule binders of Shh protein, primary screen, biochemical, small-molecule microarray, 635/667 nm fluorescence (AID 1151).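 Also: Shh protein binding to compounds spotted on small-molecule microarray slides; score combines spot fluorescence intensity with signal-to-noise across triplicate slides.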 Particulars: small-molecule microarray binding, 635 nm fluorescence; higher = more signal.

Chain of Torsin-1A (Homo sapiens) (O14656 whole entry, looked up): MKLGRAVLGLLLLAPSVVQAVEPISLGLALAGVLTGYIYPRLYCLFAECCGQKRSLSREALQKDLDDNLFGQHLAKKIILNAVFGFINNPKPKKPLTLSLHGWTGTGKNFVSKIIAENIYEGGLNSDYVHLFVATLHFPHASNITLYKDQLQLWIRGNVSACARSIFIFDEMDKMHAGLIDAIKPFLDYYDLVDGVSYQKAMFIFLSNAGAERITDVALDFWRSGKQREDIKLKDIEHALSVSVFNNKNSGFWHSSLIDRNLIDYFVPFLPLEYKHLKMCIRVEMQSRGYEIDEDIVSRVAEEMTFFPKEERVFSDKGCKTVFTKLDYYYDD
Chain of Streptavidin (Streptomyces avidinii) (P22629 whole entry, looked up): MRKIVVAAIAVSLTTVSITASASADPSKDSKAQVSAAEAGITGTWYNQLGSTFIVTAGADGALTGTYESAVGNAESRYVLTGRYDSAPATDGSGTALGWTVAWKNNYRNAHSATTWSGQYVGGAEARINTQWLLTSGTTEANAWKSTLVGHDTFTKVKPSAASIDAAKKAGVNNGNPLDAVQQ

As to `COC(=O)[C@@]1(Cc2ccc(OC)cc2)[C@H]2c3cc(C(=O)N(C)C)[nH]c3C[C@H]2CN1C(=O)c1ccccc1`, the composite z-score in test [1] is 0.117; in test [6] it was 0.226; in [7], -0.0645; with Torsin-1A (Homo sapiens) [8], -0.209; with Torsin-1A (Homo sapiens) [9], -0.369; in test [10] it was -0.814. The z-score in test [2] is 0.244 (inactive); in test [3], 0.857 (inactive); in test [4], 0.383 (inactive); in test [5], -0.289 (inactive).

Consider `O=C(NCC(O)CO)C1N=C(c2ccc(OCCCO)cc2)N(c2ccccc2)O1` (stereo not given), for which the composite z-score in test [1] was 0.41; in test [6], -0.214; in [7], -0.0468; with Torsin-1A (Homo sapiens) [8], 0.975; with Torsin-1A (Homo sapiens) [9] it was 0.682; in test [10] it was 1.27. Besides, the z-score in test [2] is -1.12 (inactive); in [3], 2.56 (inactive); in [4], 0.456 (inactive); in test [5], -0.442 (inactive).

On to `COc1ccc([Si](C)(C)[C@@H]2[C@@H](CC(=O)N3Cc4ccccc4C[C@H]3CO)O[C@]3(C(=O)N(Cc4ccc(N5CCOC5=O)cc4)c4ccccc43)[C@H]2C)cc1`, for which the composite z-score was -0.0088 in [1]; -0.0492 in [6]; -0.128 in test [7]; 0.438 with Torsin-1A (Homo sapiens) [8]; 0.702 with Torsin-1A (Homo sapiens) [9]; 1.96 in test [10]. For the same compound, the z-score in test [2] was -4.75 (inactive); in test [3] it was -0.081 (inactive); in test [4] it was 0.949 (inactive); in test [5] it was -0.888 (inactive).

As to `COc1ccc([Si](C)(C)[C@@H]2[C@@H](CC(=O)N3Cc4ccccc4C[C@H]3CO)O[C@]3(C(=O)N(Cc4cccc(N5CCOC5=O)c4)c4ccccc43)[C@H]2C)cc1`, the composite z-score in [1] was 0.244; in test [6], -0.281; in test [7], -0.0581; with Torsin-1A (Homo sapiens) [8] it was 0.846; with Torsin-1A (Homo sapiens) [9], 0.737; in test [10], 2.11. Further, the z-score in test [2] was -4.12 (inactive); in test [3], 0.291 (inactive); in test [4], -0.491 (inactive); in test [5] it was -0.318 (inactive).

Turning to `CN1C(=O)C2C(C1=O)C1C=C(CCCO)C2C(C2CC2)N1Cc1cccc(OC(F)(F)F)c1` (stereo not given), the composite z-score was -0.317 in [1]; 0.851 in test [6]; -0.101 in test [7]; 1.03 with Torsin-1A (Homo sapiens) [8]; 1.76 in the test with Torsin-1A (Homo sapiens) [9]; -0.525 in test [10]. Further, the z-score in [2] is -0.591 (inactive); in test [3], 0.55 (inactive); in [4] it was -0.348 (inactive); in test [5], 1.3 (inactive).

In the case of `Cc1ccc(S[C@]2(C(=O)NCCCN(C)C)CC(=O)N(Cc3ccccc3C(F)(F)F)[C@@H]2c2ccc(CO)cc2I)cc1`, the composite z-score in test [1] was -0.379; in test [6], -0.493; in test [7], 0.189; with Torsin-1A (Homo sapiens) [8], 0.22; in the test with Torsin-1A (Homo sapiens) [9], -0.144; in test [10], -0.117. The z-score is -1.13 (inactive) in test [2], 0.323 (inactive) in test [3], -0.464 (inactive) in [4] and 1.66 (inactive) in test [5].

Consider `Cc1ccc(S[C@]2(C(=O)NCC(F)(F)F)CC(=O)N(Cc3ccccc3C(F)(F)F)[C@@H]2c2ccc(CO)cc2)cc1`, for which the composite z-score is -0.186 in test [1]; -1 in test [6]; -0.179 in test [7]; -1.23 in the test with Torsin-1A (Homo sapiens) [8]; 0.0748 in the test with Torsin-1A (Homo sapiens) [9]; -0.972 in [10]. Also, the z-score was 0.518 (inactive) in [2], 0.0205 (inactive) in [3], -0.349 (inactive) in test [4] and -0.163 (inactive) in [5].

In the case of `CCOC(=O)C[C@H]1[C@H](OC(=O)c2ccccc2-c2ccccc2)[C@@H](NC(=O)c2ccc3ccccc3c2)c2cc(OCCCO)ccc2N1C(=O)Cc1ccc(OC)cc1`, the composite z-score was 0.23 in test [1]; -0.0096 in test [6]; -0.128 in [7]; 0.0216 with Torsin-1A (Homo sapiens) [8]; 0.768 with Torsin-1A (Homo sapiens) [9]; -0.314 in test [10]. Moreover, the z-score in test [2] is 0.0138 (inactive); in [3] it was 0.619 (inactive); in test [4], 3.37 (inactive); in [5] it was 0.654 (inactive).

On to `C=CCOC(=O)[C@H]1[C@@H]2C(=O)O[C@@H](c3ccccc3)[C@@H](c3ccccc3)N2[C@@H](c2ccc(OCCOC(=O)[C@@H]3C[C@@H]4C(=O)N[C@@H](CCCC[N+](C)(C)C)C(=O)N4[C@@H]3c3ccc(O)cc3)cc2)[C@]12C(=O)Nc1ccc(I)cc12`, for which the composite z-score was 1.02 in [1]; 0.0756 in [6]; 0.632 in test [7]; 1.16 in the test with Torsin-1A (Homo sapiens) [8]; 1.57 with Torsin-1A (Homo sapiens) [9]; 2.05 in test [10]. Further, the z-score in test [2] was -0.56 (inactive); in test [3], 0.201 (inactive); in [4], 0.553 (inactive); in test [5] it was 1.07 (inactive).

Turning to `COC(=O)[C@@]1(Cc2ccccc2)[C@H]2c3cc(C(=O)N(C)C)n(Cc4ccc(C(F)(F)F)nc4)c3C[C@H]2CN1C(=O)c1ccccc1`, the composite z-score in test [1] was 0.598; in test [6] it was 2.08; in test [7], 0.433; with Torsin-1A (Homo sapiens) [8], 0.167; with Torsin-1A (Homo sapiens) [9] it was 0.511; in test [10], -0.561. Also, the z-score in test [2] is -1.94 (inactive); in test [3], -0.0691 (inactive); in test [4], -0.189 (inactive); in test [5], 0.484 (inactive).

In the case of `CC(C)(C)OC(=O)CC[C@]1(C(=O)NCC(O)CO)N=C(c2ccc(OCCCO)cc2)O[C@H]1c1ccccc1N=[N+]=[N-]` (stereo not given in full), the composite z-score in test [1] came to 0.112; in [6], 1.38; in [7] it was 0.32; with Torsin-1A (Homo sapiens) [8], 0.172; in the test with Torsin-1A (Homo sapiens) [9] it was 0.565; in test [10], 0.0555. The z-score in test [2] is -1.01 (inactive); in test [3], -0.00253 (inactive); in [4], -0.0808 (inactive); in test [5], -1.48 (inactive).

On to `COc1ccc(C(O)C2C=CC3C(=O)N(C)C(=O)C3N2N(c2ccccc2)c2ccccc2)cc1` (stereo not given), for which the composite z-score in test [1] was 0.0865; in [6], 1.35; in test [7], 0.105; with Torsin-1A (Homo sapiens) [8], 0.153; with Torsin-1A (Homo sapiens) [9], 0.368; in [10] it was -0.176. In addition, the z-score in [2] was 0.522 (inactive); in test [3] it was 0.219 (inactive); in test [4] it was 0.629 (inactive); in [5] it was 0.517 (inactive).

Consider `COc1ccc([Si](C)(C)[C@H]2[C@H](CCO)O[C@@]3(C(=O)N(Cc4ccc(NC(=O)[C@H](C)O)cc4)c4ccccc43)[C@@H]2C)cc1`, for which the composite z-score in test [1] is 0.185; in test [6], 0.674; in test [7] it was -0.0405; with Torsin-1A (Homo sapiens) [8] it was 0.189; with Torsin-1A (Homo sapiens) [9] it was 0.753; in test [10], 0.785. The z-score in test [2] is -8.05 (active); in test [3], -0.159 (inactive); in test [4], 5 (inactive); in test [5], -1.71 (inactive).

On to `C=C(COC)/C(=C/C[C@@H](OC(C)=O)c1ccccc1OCCO)c1cnc2ccccc2c1`, for which the composite z-score in test [1] was 0.3; in test [6], 0.219; in [7], -0.0087; with Torsin-1A (Homo sapiens) [8], 2.53; in the test with Torsin-1A (Homo sapiens) [9], 2.34; in test [10], 2.29. The z-score is -2.52 (inactive) in test [2], 0.514 (inactive) in test [3], 8.98 (active) in test [4] and 0.879 (inactive) in test [5].

These data come from PubChem BioAssay.
